Key:
Assay in all cases: PBM binding z-score (relative to random genomic background probes); higher = stronger binding; sequences stand for … in GC…GCGATTGACAGCGTAGAATGAAGG
[1] = system: PPARg:RXRa DBDmut IVT, anti-RXR (DBD mutation: RXRa K156A/R161A, NR concentration 270 nM, RXRa partner concentration 90 nM)
In short: (§1)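 Custom Agilent 4×180K protein-binding microarrays carried double-stranded probes, each with a 34-nt variable region. These regions held direct-repeat seeds, single-nucleotide variants, half-site ablations and random human genomic background sequences. Ligand-free nuclear receptor dimers were incubated on the arrays for 1 h, antibodies against each partner (one per run) detected binding, and scanned fluorescence was regression-normalized. Binding z-scores take the random background probes as reference.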

[2] = system: PPARg:RXRa IVT, anti-PPARg (NR concentration 270 nM, RXRa partner concentration 90 nM)
In short: as §1

[3] = system: PPARg DBDmut:RXRa IVT, anti-PPARg (DBD mutation: PPARg1 K132A/R137A, NR concentration 270 nM, RXRa partner concentration 90 nM)
In short: as §1

[4] = system: PPARg DBDmut IVT, anti-PPARg (DBD mutation: PPARg1 K132A/R137A, NR concentration 270 nM)
In short: as §1

[5] = system: PPARg homodimer (NR concentration 180 nM)
In short: as §1

[6] = system: PXR:RXRa (NR concentration 270 nM, RXRa partner concentration 90 nM)
In short: as §1

[7] = system: PXR homodimer (NR concentration 270 nM)
In short: as §1

[8] = system: RARa:RXR (NR concentration 270 nM, RXRa partner concentration 90 nM)
In short: as §1

[9] = system: RARa homodimer (NR concentration 270 nM)
In short: as §1

[10] = system: RARb:RXRa (NR concentration 270 nM, RXRa partner concentration 90 nM)
In short: as §1

Sequence	PBM binding z-score [1]	PBM binding z-score [2]	PBM binding z-score [3]	PBM binding z-score [4]	PBM binding z-score [5]	PBM binding z-score [6]	PBM binding z-score [7]	PBM binding z-score [8]	PBM binding z-score [9]	PBM binding z-score [10]
CCGACTGGGGCAGGAAGGTTACCATACCATCCGG	1.39	2.05	-0.739	-1.79	0.462	-0.00877	-0.202	0.286	-0.388	0.913
CGTCCAAGGTCAGCGAGGTCAGTGAATGCCGAGT	3.43	3.81	-0.776	-0.834	4.66	6.03	11.6	5.42	1.25	5.45
TGTCCAAGTTCAAAGGTAACGTAAGTATCCACAC	-0.319	1.81	1.26	1.32	1.85	4.87	3.45	5.04	0.541	3.42
GCATATAGGTAACACAAGGTGAAAGTCCGATTGT	5.29	4.7	0.827	0.927	0.275	0.74	-0.11	1.25	0.102	0.856
AGAATGAGGTTATACGTAGAACAGGGAAGAAAGT	4	1.9	1.52	1.09	1.26	1.09	0.773	1.36	-0.459	1.36
CCTACTGGGCCACGAAATGTCATTGATTCAGTGA	6.24	5.34	0.216	-0.527	0.759	-0.308	-0.533	0.0426	-0.591	0.57
CCCAGTAGGTTATGGGGCATTCAGGCAACGGTGA	3.64	4.66	-0.461	-0.268	0.645	-0.0768	-0.414	0.112	-0.0462	0.967
CCTATTAGTTGACCATAAGGGCAACCTAAGCTCG	0.374	0.836	0.365	0.874	1.32	0.876	0.98	1.49	2.27	1.57
ACTATTAGTTGACTTAGGTCAACCGATACGACGC	0.95	1.72	1.38	1.44	2.81	2.2	1.29	2.59	1.55	2.73
AGAATGAGGTTACCAAAGATGAGGGAAACGCTTG	3.67	3.1	1.29	0.621	0.657	1	0.117	1.79	0.142	2.14
CGTCCAAGGACATAGGAGGTCAGTGAAGACAGAT	0.24	1.36	-0.861	-1.72	1.48	2.07	0.81	2.11	0.692	2.76
TGTCAAAGTTCAAGGGTAACGTAAGTATCCACAC	-0.0175	4.63	1.78	1.04	2.41	4.83	2.3	4.95	0.926	5.05
TCTAGTGGGTCACGGAGGTCACACACGACGGGTA	7.01	7.92	1.74	0.78	4.58	5.92	5.35	6.43	2.44	4.78
TCTTGAAGATCAAAGGTTAAGAAAGCCGAAGCCT	1.75	1.72	0.267	0.871	1.22	2.3	0.147	3.49	0.254	2.07
CGAACTAGGTCAAGGACAGCGAATCTCCGCACGC	7.76	8.26	2.54	2.03	1.63	1.06	0.0262	1.9	0.554	3.81
GCATTTAGGTAATACAAGGTGAAAGTCCGATTGT	3.13	2.5	1.39	0.568	0.826	0.319	0.3	0.911	0.039	0.715
CCGACTGGGCCAAGGTTACCATAACGCACAGCCA	1.61	1.71	0.193	-0.788	0.313	0.153	-0.166	0.508	-0.101	0.98
CCAACTAGGTCATCCAGGACAGTGAATACATTGA	7.67	7.53	1.61	1.62	2.3	1.94	1.63	2.35	1.24	3.89
CGTCAGAGTTCAACTAAGGTAACGTAAAGCACGC	0.228	1.32	0.422	0.416	2.24	5.76	6.21	4.1	1.3	4.73

— the supplement of paper PMC6555819
